CF NFkB block = inhibitors of cystic fibrosis induced NF-kB; KKLEB NF-kB-GFP reporter, PAF-induced, GFP fluorescence overnight; inhibition, % at 5 µM; 360,000 tested, 0.86% active;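 active = at least 50% inhibition at 5 µM, scaled per plate between neutral and stimulator controls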;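 note: PAF is a Pseudomonas aeruginosa culture filtrate used as stimulus; plate controls were PAF-stimulated DMSO wells for no effect and unstimulated DMSO wells for full effect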
LMP1 NFkB inh = Epstein-Barr LMP1 NF-kappaB reporter inhibition; AID 504558; LMP1-induced NF-kappaB luciferase reporter cells, luminescence; 350,000 tested, 0.69% active; inhibition, % at 12.5 µM; in the data active = inhibition above about 41%;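 note: 0% = neutral control wells and 100% = reference inhibitor control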
MITF TRPM1 inh = MITF TRPM1 promoter inhibition in SK-MEL-5 cells. 330,000 tested, 0.83% active. SK-MEL-5 TRPM1 promoter luciferase, 24 h. AID 488899. inhibition, % at 12.5 µM;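 active = mean inhibition across replicates of 60% or more, whatever share of single replicates reaches that level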
Shn3 3UTR inh = Schnurri-3 reporter inhibition in Clone20 osteoblasts; Clone20 osteoblast Shn3 3'UTR firefly luciferase, 24 h; inhibition, % at 12.5 µM; 360,000 tested, 0.52% active; AID 588674;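 active = mean inhibition of at least 75% with every replicate also reaching 75%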;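 note: 0% = median of neutral control wells and 100% = pilot-screen positive control compound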
KKLEB tox = reduces viability of KKLEB cystic fibrosis airway cells; activity change (cytotoxicity), % at 5 µM; KKLEB CF airway cells viability, ATPlite luminescence, overnight; active compounds read low; cells stimulated with P. aeruginosa culture filtrate; 360,000 tested, 0.36% active;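 active = corrected activity change at or below -50% at 5 µM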
Peg3 prom inh = reduces Peg3 promoter-driven luciferase expression in HeLa; 360,000 tested, 1.7% active; inhibition, % at 20 µM; HeLa PEG-Prom luciferase reporter, luminescence, overnight;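 active = inhibition of at least 50% at 20 µM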
Numbers without * were called inactive; x = no result shown. Rows were chosen to be rich in hits. Some 2.9% of all compounds tested hit in one or more screens of this group.

SMILES	CF NFkB block	LMP1 NFkB inh	MITF TRPM1 inh	Shn3 3UTR inh	KKLEB tox	Peg3 prom inh
C=CCc1cc(C(=O)N2CCCCC2)ccc1O	50.8*	2.1	2.5	27.6	-6.1	-5.8
COc1ccc(CNC(=O)Nc2nc(C(N)Cc3ccc(Cl)cc3)cs2)cc1 (stereo not drawn)	19.0	x	x	16.0	-12.1	95.6*
CN(C)CCCNC(=O)/C(=C\c1ccc(-c2ccc(Br)cc2)o1)NC(=O)c1ccccc1	16.3	-2.0	95.8*	-3.2	-70.5*	75.5*
O=C1CC(Sc2ncccn2)C(=O)N1c1ccccc1 (stereo not drawn)	-5.6	-1.6	7.1	-5.6	3.8	5.3
CCCCOCCOC(=O)C1OC1(C)c1ccccc1 (stereo not drawn)	-1.8	-0.8	x	-4.8	-3.3	-4.7
COc1ccc(-c2csc(C(C)(O)c3ccncc3)n2)cc1OC (stereo not drawn)	1.6	x	x	7.8	-4.4	0.1
O=C(CC[C@H]1O[C@@H](n2ccc(=O)[nH]c2=O)[C@H](O)[C@@H]1O)N[C@@H](Cc1ccccc1)C(=O)NCC1CCCO1 (stereo partly drawn)	-2.3	x	x	25.3	11.0	-4.4
Cc1ccc(NC(=O)Cn2c(-c3ccc(F)cc3)cnc2SCC(=O)Nc2c(C)cccc2C)cc1	-5.8	-32.6	5.4	57.6	-13.6	76.5*
COc1ccc(OCCn2c(=N)n(CCO)c3ccccc32)cc1	-6.4	4.8	5.7	15.8	-2.3	9.9
O=[N+]([O-])c1ccc(N/N=C/c2cn(-c3ccccc3)nc2-c2ccccc2)cc1	-7.4	-16.3	-31.5	-27.3	-1.2	-42.0
c1ccc(CCNc2ccnc3cc4ccccc4cc23)cc1	-11.0	-59.5	102.6*	94.1*	0.1	105.6*
Cc1nc2ccccn2c1C(=O)N=Nc1c(O)n(CCC(C)C)c2ccccc12	12.6	36.2	56.6	86.0*	-19.7	107.1*
CCN(CC)CCn1c(NS(=O)(=O)c2ccc(C)cc2)nc2ccccc21	9.3	2.8	x	-0.1	-13.0	-10.1
CCOc1ccccc1C(=O)NCC(=O)NCCSc1ccc(Br)cc1	29.0	3.8	-5.4	9.2	-2.6	-10.8
CC(C)(C)Cc1c(-c2ccc(C#N)cc2)nc2ccc(Cl)cn12	14.9	-0.3	x	9.3	-7.9	7.1
COc1cccc(C(=O)O/N=C(\N)c2ccccn2)c1OC	-9.9	51.8*	26.9	17.5	-3.4	47.7
Cc1ccc(CNC(=O)Cn2cnc3c(OCc4ccccc4)ncnc32)o1	-6.5	-15.9	0.7	1.2	-10.5	16.7
COc1ccc(Cn2c(SCc3ccc(C)cc3)nc3cc(OC)c(OC)cc3c2=N)cc1Cl	95.7*	90.4*	105.2*	26.5	-93.9*	98.6*
c1ccc(-c2nn(-c3ccccc3)[n+](-c3ccccc3)n2)cc1	2.5	0.1	62.4*	36.9	-7.9	7.5
COc1ccc(-n2c(=S)[nH]c3cc(C(=O)Nc4ccc(OC)c(OC)c4)ccc3c2=O)cc1	49.1	11.6	15.4	-18.6	-70.5*	17.4
COc1ccc(N(CC(=O)NCc2ccc3c(c2)OCO3)S(=O)(=O)c2ccc(O)c(C(=O)O)c2)cc1	7.8	8.1	7.8	-13.4	-5.7	-10.2
CCc1ccc(C(=O)Cn2ncc(Cl)c(Cl)c2=O)cc1	84.5*	-97.6	56.8	43.2	-68.0*	30.7
COc1cccc2c1C(=O)c1c(O)c3c(c(O)c1C2=O)C[C@@](O)(C(=O)CO)C[C@@H]3O[C@H]1C[C@H](N)[C@H](O)[C@H](C)O1	83.2*	83.7*	86.9*	92.0*	-51.8*	94.6*
CC(C)(C)n1nc(-c2ccc(Cl)cc2)c2c(N)ncnc21	45.5	41.7*	-7.2	64.2	4.5	69.3*
COC(=O)c1cc([N+](=O)[O-])c(C)c(C)n1	-12.6	-9.2	x	55.3	-3.4	-12.1
SMILES	CF NFkB block	LMP1 NFkB inh	MITF TRPM1 inh	Shn3 3UTR inh	KKLEB tox	Peg3 prom inh
COc1ccc(-c2csc(C(O)c3ccc(F)c(F)c3)n2)cc1 (stereo not drawn)	-4.4	x	x	16.9	-20.5	-37.5
Cc1cc(C(=O)CCl)c(C)n1Cc1ccco1	45.3	16.5	44.5	5.4	0.4	62.2*
Nc1nc2cc(Cl)c(Br)cc2o1	20.3	3.4	-13.2	54.6	-2.9	-25.9
COc1ccc(C(C)C)cc1-c1cccc2nncn12	-11.6	x	x	-13.1	-4.9	14.3
CC(=O)Nc1cccc(C(=O)/C=C/c2ccc(F)cc2)c1	26.8	0.1	-6.9	-1.7	-3.6	106.8*
CCc1nc2c(OCCOC)cccn2c1N(C)C(=O)Nc1ccccc1OC	30.5	x	x	-8.9	-12.0	17.1
C[C@H](CO)N1C[C@H](C)[C@@H](CN(C)C(=O)c2ccncc2)OCc2cnnn2CCCC1=O	-15.2	-6.3	x	-21.2	9.1	-11.5
Clc1ccc(-c2nnc(-c3ccccc3)o2)c(Cl)c1	-13.4	2.6	-13.4	11.9	-31.6	-39.8
COc1ccc(C(Nc2ccccn2)c2oc(CO)cc(=O)c2O)cc1 (stereo not drawn)	-1.4	68.2*	-13.1	-29.1	-3.2	-3.5
COCCNC(=O)/C(C#N)=C/c1ccc(O)cc1	-3.6	-5.8	-0.1	-10.5	-7.4	-14.2
O=C(N/N=C/c1ccc(OCC(=O)N2CCOCC2)cc1)c1ccccc1Cl	17.5	-2.2	0.3	-3.0	0.4	-17.4
C=CC(=O)N1C/C(=C/c2ccccc2)C(=O)/C(=C\c2ccccc2)C1	81.3*	85.1*	97.3*	97.3*	-42.0	105.9*
O=C(Cc1ccccc1)NCCS(=O)c1ccc(Cl)cc1 (stereo not drawn)	-18.5	-2.7	9.9	92.5*	3.5	3.6
CCOc1ccc2nc(NC3=NC(C)(C)C=C(C)N3)nc(C)c2c1	-27.6	-32.4	12.4	31.9	-5.1	52.7*
COc1ccc(NC(=O)CN(C)C(=O)c2cccnc2Sc2ccc(C)c(C)c2)cc1	-10.8	-10.4	2.3	9.9	1.4	21.4
O=C(CSc1n[nH]c(-c2ccccn2)n1)Nc1cccc(Cl)c1	22.6	37.1	33.5	92.3*	-0.1	38.0
O=C(Nc1ccc(OCC(=O)N2CCOCC2)cc1)c1ccccc1Cl	-28.7	51.3*	-39.4	-44.2	7.2	-83.7
COCCN1C[C@@H](CO)O[C@@H](n2cnc3c(NCCCO)ncnc32)C1	-6.8	x	x	-16.4	8.4	3.0

Screens deposited in PubChem by several laboratories.
